Screening data (PubChem BioAssay)
Pf growth 96h: inhibits malaria parasite growth, 96 h | AID 504834 | P. falciparum luciferase reporter growth, 96 h | hit rate 6.9% among 320,000 | Potency, µM (doses to about 28.7 µM), usual class: inhibitors
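Infected RBCs, 2% Hct / 0.05% parasitemia final; luciferase-reporter P. falciparum; cpd 96 h, 37 C, 5% CO2; luciferase detection reagent; luminescence.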
Pf growth 48h: inhibits P. falciparum growth in the first generation, 48 h; Potency, µM (highest dose often 28.7 µM), most hits filed as inhibitors; hit rate 5.9% among 310,000; P. falciparum luciferase growth in erythrocytes, 48 h; AID 504832
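Erythrocytes infected with P. falciparum carrying an integrated firefly luciferase reporter (2% hematocrit, 0.1% parasitemia final) were exposed to compounds in RPMI 1640 with 0.5% Albumax at 37 C, 5% CO2. Growth inhibition was scored as reduced luminescence.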
VACV mCherry inh: vaccinia inhibition (mCherry reporter) | Vaccinia virus mCherry reporter infection, fluorescence | Potency, µM (highest dose often 36.5 µM), hits mostly inhibitors | hit rate 0.63% among 310,000 | AID 720579; calls by dose curve; tested in A549 cells; note: nearly all actives have a fitted effect of over 35% in size
Vaccinia Venus: vaccinia inhibition (Venus reporter). Vaccinia virus Venus reporter expression, fluorescence. Potency, µM (highest dose often 36.5 µM), actives largely listed as inhibitors. hit rate 0.46% among 330,000; calls by dose curve; tested in A549 cells; note: nearly all actives have a fitted effect of over 30% in size
AMA1 RON2 block: inhibitors of Plasmodium falciparum AMA1-RON2 interaction. AID 720542. hit rate 0.2% among 360,000. Potency, µM (series often up to 58.2 µM), actives largely listed as inhibitors. AlphaScreen AMA1-biotinylated RON2 peptide binding; note: nearly all actives have a fitted effect of over 45% in size
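AMA1 (3D7) with his tag at 25 nM final met compounds first, then biotinylated RON2 peptide at 25 nM; detection used donor plus acceptor beads, 10 µg/mL apiece, read by AlphaScreen after 30 min at room temperature.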
Hits are given with their value; [ ] = dose if it differs, or a comment. Only some compounds are listed: those with a hit (about 8.7% of all), similar ones and a draw of the others. Unless noted, calls come from the whole dose curve; as a rule, active = well fitted curve in the direction sought with a large enough effect; inconclusive = small, poorly fitted or top-dose-only effect, or another doubt; inactive = no such curve, though single readings can be large; an effect the other way counts as inactive or inconclusive.

CCCC[N+]12C3C[C@H](C4[C@H](O)[C@]5(C[C@@H]41)c1ccccc1N(C)[C@@H]35)[C@H](CC)[C@H]2O (stereo partly specified) was read as Pf growth 96h inconclusive, Pf growth 48h 13µM and AMA1 RON2 block inactive.
Screening CC12CC3(C)CC(C)(C1)CC(C(=O)NC1=NCCS1)(C2)C3 returned AMA1 RON2 block inactive.
Screening c1ccc2c(-c3c[nH]c4ccccc34)c3ccccc3nc2c1 returned Pf growth 96h 3.7µM, Pf growth 48h inconclusive, VACV mCherry inh inactive, Vaccinia Venus inconclusive and AMA1 RON2 block inactive.
For CC(C)c1nc2ccc(C(=O)NCCCN3CCN(c4cccc(Cl)c4)CC3)cc2o1 the results were VACV mCherry inh inactive[7.34 µM] and Vaccinia Venus inactive[7.34 µM].
`COc1ccccc1NS(=O)(=O)c1cccc(C(=O)NCC(c2ccco2)N2CCCC2)c1` (stereo unspecified) gave Pf growth 96h 14.7µM, Pf growth 48h 11.7µM, VACV mCherry inh inactive, Vaccinia Venus inactive and AMA1 RON2 block inactive.
`CN(CCCN1CCOCC1)Cc1cn(C)nc1-c1ccccc1F` gave Pf growth 96h 5.9µM, Pf growth 48h inactive, VACV mCherry inh inactive, Vaccinia Venus inactive and AMA1 RON2 block inactive.
Screening CCOc1cc2c(cc1OCC)-n1cccc1C(c1cccc(F)c1)NC2 (stereo unspecified) returned Pf growth 96h 9.3µM, Pf growth 48h 13µM and AMA1 RON2 block inconclusive.
Screening COc1cccc(NC(=O)COc2ccc3c(c2)CCC3)c1 returned Pf growth 96h inactive, Pf growth 48h inactive and AMA1 RON2 block inactive.
For Cc1ccc2c(c1)c1c3n2CCN(C(=O)CN2CCN(C)CC2)C3CCC1 (stereo unspecified) the results were Pf growth 48h inconclusive, VACV mCherry inh inactive, Vaccinia Venus inactive and AMA1 RON2 block inactive.
For Cn1c(=O)cc(OCC(=O)NCCCN2CCN(c3cccc(Cl)c3)CC2)c2ccccc21 the results were Pf growth 96h 12µM, Pf growth 48h inconclusive, VACV mCherry inh inactive, Vaccinia Venus inactive and AMA1 RON2 block inactive.
For Cn1c(SCC(=O)N2CCCCC2)nnc1-c1ccc(S(=O)(=O)N2CCOCC2)cc1 the results were Pf growth 96h 13.1µM, Pf growth 48h inactive and AMA1 RON2 block inactive.
CCc1nn(C(CC)C(=O)NCCCN2CC(C)CC(C)C2)c(=O)c2cc3oc(C)cc3n12 (stereo unspecified) was read as Pf growth 96h 0.19µM, Pf growth 48h inconclusive, VACV mCherry inh inconclusive, Vaccinia Venus inactive[7.34 µM] and AMA1 RON2 block inactive.
Screening CCOc1ccccc1N1C(=O)CC(=O)NC1=O returned Pf growth 96h inactive, Pf growth 48h inactive and AMA1 RON2 block inactive.
For O=C(O)CCCCCCCCCCCNC(=O)NC12CC3CC(CC(C3)C1)C2 the results were Pf growth 96h 2.1µM, Pf growth 48h inactive, VACV mCherry inh inactive, Vaccinia Venus inactive and AMA1 RON2 block inactive.
`COCCCn1c2nc3ccccc3nc2c2c(=O)n(Cc3ccc(Cl)cc3)cnc21` gave Pf growth 96h inactive, Pf growth 48h inconclusive, VACV mCherry inh inactive, Vaccinia Venus inactive and AMA1 RON2 block inactive.
`COc1ccc(C(OCC(O)CNCCc2ccccc2)c2ccc(OC)cc2)cc1` (stereo unspecified) gave Pf growth 96h 4.1µM, Pf growth 48h 9.3µM, VACV mCherry inh inactive, Vaccinia Venus inactive and AMA1 RON2 block inactive.
O=C(COc1ccc(Cl)cc1)NCc1nnc2c3ccccc3c(-c3ccccc3)nn12 was read as Pf growth 96h 13µM, Pf growth 48h inactive and AMA1 RON2 block inactive.
`COc1ccc(-n2c(Cc3cccn3C)nnc2SCC(N)=O)cc1` gave Pf growth 96h inactive, Pf growth 48h inactive, VACV mCherry inh inactive, Vaccinia Venus inactive and AMA1 RON2 block inactive.
Screening CN(C)S(=O)(=O)N1CCc2ccc(NC(=O)c3ccc(C(F)(F)F)cc3)cc2C1 returned Pf growth 96h 13µM, Pf growth 48h inactive and AMA1 RON2 block inactive.
For CC(C(=O)Nc1ccc(OC(F)(F)F)cc1)N1Cc2ccccc2C1=O (stereo unspecified) the results were VACV mCherry inh inactive and Vaccinia Venus inactive.
Screening O=C(NCC(c1ccco1)N1CCc2ccccc2C1)C(=O)Nc1ccccc1 (stereo unspecified) returned Pf growth 96h inconclusive, Pf growth 48h inconclusive, VACV mCherry inh inactive, Vaccinia Venus inactive and AMA1 RON2 block inactive.
`COC(=O)C1=C(c2c(C)noc2C)C[C@@H]2CC[C@H]1N2C(=O)NCCOc1ccccc1Cl` gave Pf growth 96h inactive, Pf growth 48h inconclusive, VACV mCherry inh inactive, Vaccinia Venus inactive and AMA1 RON2 block inactive.
`COc1cc(NC(=O)c2ccc(-c3nc(CSc4ccccc4)c(C)o3)cc2)cc(OC)c1` gave VACV mCherry inh inactive[7.34 µM] and Vaccinia Venus inactive[7.34 µM].
Screening CCOc1ccccc1CNCCNCC(C)O (stereo unspecified) returned Pf growth 96h 9.28µM, Pf growth 48h inactive and AMA1 RON2 block inactive.
For COc1cc(CN(C)c2ncnc3sccc23)ccc1OC(F)F the results were Pf growth 96h 13µM, Pf growth 48h inconclusive, VACV mCherry inh inactive, Vaccinia Venus inactive and AMA1 RON2 block inactive.
For Cc1ccc(-n2c(=O)c3c(c4cc(C)ccc4n3C)n(CC(=O)c3ccc(Cl)cc3)c2=O)cc1 the results were VACV mCherry inh inactive and Vaccinia Venus inactive.
CCC(=O)c1ccc(OCC(O)CNC(C)c2ccccc2)cc1 (stereo unspecified) was read as Pf growth 96h inactive, Pf growth 48h inactive, VACV mCherry inh inactive, Vaccinia Venus inactive and AMA1 RON2 block inactive[11.6 µM].
Screening O=C(NCC1(N2CCOCC2)CCCCCC1)c1cnn(-c2nccc(-c3ccco3)n2)c1C1CC1 returned VACV mCherry inh inactive and Vaccinia Venus inactive.
`CCOC(=O)c1cc2c(=O)n3ccccc3nc2n(CC2CCCO2)c1=NC(=O)c1ccc(OCC)cc1` (stereo unspecified) gave VACV mCherry inh inactive and Vaccinia Venus inactive.
For O=c1c(-c2cc(-c3ccccc3)nc3c2COc2ccc(Cl)cc2-3)coc2ccccc12 the results were VACV mCherry inh inactive and Vaccinia Venus inactive.
Screening Cc1ccccc1OCCNCC(C)O (stereo unspecified) returned Pf growth 96h 13.1µM, Pf growth 48h inactive, VACV mCherry inh inactive, Vaccinia Venus inactive and AMA1 RON2 block inconclusive.
Screening CNC(=O)CSc1nnc(NC(=O)Nc2ccccc2)s1 returned VACV mCherry inh inactive[7.34 µM] and Vaccinia Venus inactive[7.34 µM].
CC(C)Nc1nc2ccccc2c(=O)[nH]1 was read as Pf growth 96h 10µM, Pf growth 48h inactive, VACV mCherry inh inactive, Vaccinia Venus inactive and AMA1 RON2 block inactive.
`CC(C)CNS(=O)(=O)c1ccc(CCC(=O)Nc2ccc3c(c2)OCO3)cc1` gave Pf growth 96h 4.1µM, Pf growth 48h inactive, VACV mCherry inh inactive, Vaccinia Venus inactive and AMA1 RON2 block inactive.
